{"source": "ChEMBL document CHEMBL3988442", "about": "“University of Dundee, Small-Polar-MMV Screening Library” (2021)", "data": [{"biological_target": "T1, Aspartate--tRNA(Asp/Asn) ligase (Mycobacterium tuberculosis (strain ATCC 25618 / H37Rv)) (UniProt P9WFW3)", "T1 sequence (whole entry)": "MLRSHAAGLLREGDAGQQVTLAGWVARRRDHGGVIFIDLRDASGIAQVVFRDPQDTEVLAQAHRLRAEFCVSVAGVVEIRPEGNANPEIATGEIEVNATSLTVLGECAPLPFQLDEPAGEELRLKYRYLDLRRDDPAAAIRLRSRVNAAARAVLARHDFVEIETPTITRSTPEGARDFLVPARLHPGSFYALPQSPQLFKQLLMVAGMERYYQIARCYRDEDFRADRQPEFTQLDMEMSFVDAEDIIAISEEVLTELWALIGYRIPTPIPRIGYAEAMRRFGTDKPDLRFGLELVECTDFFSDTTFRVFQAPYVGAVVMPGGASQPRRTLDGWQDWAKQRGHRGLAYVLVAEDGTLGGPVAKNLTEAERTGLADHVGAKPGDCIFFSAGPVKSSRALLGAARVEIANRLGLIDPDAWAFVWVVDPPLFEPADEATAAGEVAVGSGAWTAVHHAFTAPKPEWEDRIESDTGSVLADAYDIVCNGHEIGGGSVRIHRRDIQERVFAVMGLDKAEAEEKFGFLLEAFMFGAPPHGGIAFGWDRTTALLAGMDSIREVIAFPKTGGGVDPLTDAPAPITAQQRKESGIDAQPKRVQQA", "assay": "Assay for Asp RNA synthetase-1 from Mycobacterium tuberculosis", "format": "functional", "design": "scale not given: direction of the effect not stated beside the values", "conditions": "30 µM", "units": {"Percent Effect": "%"}, "values": [{"smiles": "Cn1cnc2c1C(COCC1CC1)CN(Cc1ccsc1)C2", "note": "(centres undefined)", "Percent Effect": 5.14}, {"smiles": "CCc1nc(CN2CCCN(c3ncnc4ccccc34)CC2)no1", "Percent Effect": 13.7}, {"smiles": "CSCC(=O)N1C[C@H]2CC[C@@H]1CN(Cc1ccccc1)C2", "Percent Effect": 4.28}, {"smiles": "Cc1nc(C2CCCN(C(=O)c3scnc3C)C2)no1", "note": "(centres undefined)", "Percent Effect": 1.59}, {"smiles": "CC(=O)N1CCN(C(=O)c2cnn(-c3ccccc3Cl)c2)CC1", "Percent Effect": 4.65}, {"smiles": "O=C1NCC2(CCCN(CCc3ccccc3)C2)Oc2ccccc21", "note": "(centres undefined)", "Percent Effect": -2.1}, {"smiles": "COc1cccc(C(=O)N2CCCC(c3cc(C)[nH]n3)C2)c1OC", "note": "(centres undefined)", "Percent Effect": -1.08}, {"smiles": "CCC1=N[C@@]2(CC[C@@H]3CN(S(=O)(=O)CC)C[C@@H]32)C(=O)N1CC(C)C", "Percent Effect": 2.06}, {"smiles": "CC(NC(=O)CSCC(=O)Nc1ccccc1)c1ccccc1", "note": "(centres undefined)", "Percent Effect": 3.01}, {"smiles": "CC(C)(C)n1cc(C(=O)N2CCCN(Cc3cccs3)CC2)cn1", "Percent Effect": -0.0333}, {"smiles": "CCc1noc(C2CCCCN2C(=O)c2ccn(C3CCCC3)n2)n1", "note": "(centres undefined)", "Percent Effect": -5.11}, {"smiles": "CCn1ncc2c1C(COC)CN(Cc1ccc(OC)cc1)C2", "note": "(centres undefined)", "Percent Effect": -4.44}, {"smiles": "COc1cc2nc3n(c(=O)c2cc1OC)CCN(C(C)=O)CC3", "Percent Effect": -0.551}, {"smiles": "CN(Cc1ccco1)Cc1ccccc1CNC(=O)c1ccc[nH]1", "Percent Effect": 0.725}, {"smiles": "Cc1cccnc1CN1CCC(c2nnc(Cn3cccn3)n2C)CC1", "Percent Effect": -1.2}, {"smiles": "COCC(NC(=O)c1ccc[nH]1)c1cccc(C(F)(F)F)c1", "note": "(centres undefined)", "Percent Effect": -2.7}, {"smiles": "O=C(Cc1ccsc1)N1CCC(n2nc(-c3ccco3)ccc2=O)CC1", "Percent Effect": -0.938}, {"smiles": "CC(C)NC(=O)[C@@H]1C[C@H](N)CN1C(=O)c1cc2ccccc2[nH]c1=O", "Percent Effect": -2.73}, {"smiles": "CCC1CCCN(C(=O)Cc2csc(-c3ncccn3)n2)C1", "note": "(centres undefined)", "Percent Effect": 0.456}]}, {"biological_target": "Shiga toxin 2 (Escherichia coli O157:H7) (UniProt P09385+P09386)", "assay": "E. coli 0.157:H7 Shiga Toxin SOP - stx2 screening assay", "format": "functional", "design": "scale not given: direction of the effect not stated beside the values", "conditions": "30 µM", "units": {"Percent Effect": "%"}, "values": [{"smiles": "Cc1ccc(C)c(OC2CCN(C(=O)c3ccc(C)[nH]c3=O)CC2)c1", "Percent Effect": 16}, {"smiles": "COc1ccc(OCC(=O)NC(C)c2ccc(F)cc2)c(C(=O)O)c1", "note": "(centres undefined)", "Percent Effect": 12}, {"smiles": "CNC(=O)COc1ccc(CNCc2ccc(F)cc2F)cc1", "Percent Effect": -35.4}, {"smiles": "Cc1ccc(CNC(=O)Nc2nnc(C)s2)cn1", "Percent Effect": -6.66}, {"smiles": "Cc1ccc(S(=O)(=O)Nc2ccc(=O)n(C)c2)cc1", "Percent Effect": -7.78}, {"smiles": "CCn1cnnc1CNC(=O)N1CCC(Cc2cccnc2)CC1", "Percent Effect": 2.96}, {"smiles": "O=C(NCc1cccnc1)C1=NN(c2ccccc2)C(=O)CN1", "Percent Effect": -1.16}, {"smiles": "Cc1csc(N2CCCN(C(=O)c3cnns3)CC2)n1", "Percent Effect": -7.36}, {"smiles": "Cc1nnc2n1CCN(CCC(=O)Nc1sccc1C#N)C2", "Percent Effect": 22.9}, {"smiles": "CCOCC1CC2(CCN(Cc3ccccn3)CC2)CO1", "note": "(centres undefined)", "Percent Effect": -0.96}, {"smiles": "Cc1cc(C(=O)N2CCCCC2C)ccc1NCC(=O)N1CCOCC1", "note": "(centres undefined)", "Percent Effect": -49.1}, {"smiles": "C[C@@H]1CN(C(=O)c2ccsc2)C[C@]12CCN(c1ccsc1)C2=O", "Percent Effect": 1.46}, {"smiles": "O=C(c1cccnc1-n1cncn1)N1CCc2ccccc2C1", "Percent Effect": -9.55}, {"smiles": "Cc1nc(C)c(C(=O)N2CCCC2c2nnc3n2CCCCC3)s1", "note": "(centres undefined)", "Percent Effect": -17.2}, {"smiles": "CNc1snc(C)c1C(=O)N1CCCC(n2ccnc2C(C)C)C1", "note": "(centres undefined)", "Percent Effect": 3.71}, {"smiles": "CCCN(C)C(=O)c1ccc2c(c1)[nH]c(=O)n2CCOCC", "Percent Effect": -18.9}, {"smiles": "Cc1ccn(CCC(=O)N2CCOC(c3nc(-c4cccs4)no3)C2)n1", "note": "(centres undefined)", "Percent Effect": 37.2}, {"smiles": "CCCNC(=O)CNC(=O)CCc1ccccc1Br", "Percent Effect": -0.75}, {"smiles": "CN1CCOC(CN(C(=O)Cc2ccccc2F)c2nccs2)C1", "note": "(centres undefined)", "Percent Effect": -16}, {"smiles": "Cc1ccccc1CC(=O)N(C)C1CCCC1", "Percent Effect": -21}, {"smiles": "Cc1cc(C)cc(C2(C(=O)N3CCCC(n4cncn4)C3)CC2)c1", "note": "(centres undefined)", "Percent Effect": 26.6}, {"smiles": "Cn1cnc2c1C(COCC1CC1)CN(Cc1ccsc1)C2", "note": "(centres undefined)", "Percent Effect": -1.62}, {"smiles": "CCc1nc(CN2CCCN(c3ncnc4ccccc34)CC2)no1", "Percent Effect": -69.3}, {"smiles": "CSCC(=O)N1C[C@H]2CC[C@@H]1CN(Cc1ccccc1)C2", "Percent Effect": -4.7}, {"smiles": "Cc1nc(C2CCCN(C(=O)c3scnc3C)C2)no1", "note": "(centres undefined)", "Percent Effect": 5.86}, {"smiles": "CC(=O)N1CCN(C(=O)c2cnn(-c3ccccc3Cl)c2)CC1", "Percent Effect": 14.3}, {"smiles": "O=C1NCC2(CCCN(CCc3ccccc3)C2)Oc2ccccc21", "note": "(centres undefined)", "Percent Effect": -68.8}, {"smiles": "COc1cccc(C(=O)N2CCCC(c3cc(C)[nH]n3)C2)c1OC", "note": "(centres undefined)", "Percent Effect": 27}, {"smiles": "CCC1=N[C@@]2(CC[C@@H]3CN(S(=O)(=O)CC)C[C@@H]32)C(=O)N1CC(C)C", "Percent Effect": -9.69}, {"smiles": "CC(NC(=O)CSCC(=O)Nc1ccccc1)c1ccccc1", "note": "(centres undefined)", "Percent Effect": 16.8}, {"smiles": "CC(C)(C)n1cc(C(=O)N2CCCN(Cc3cccs3)CC2)cn1", "Percent Effect": 35.3}, {"smiles": "CCc1noc(C2CCCCN2C(=O)c2ccn(C3CCCC3)n2)n1", "note": "(centres undefined)", "Percent Effect": -5.88}, {"smiles": "CCn1ncc2c1C(COC)CN(Cc1ccc(OC)cc1)C2", "note": "(centres undefined)", "Percent Effect": -3.46}, {"smiles": "COc1cc2nc3n(c(=O)c2cc1OC)CCN(C(C)=O)CC3", "Percent Effect": 17}, {"smiles": "CN(Cc1ccco1)Cc1ccccc1CNC(=O)c1ccc[nH]1", "Percent Effect": 26.7}, {"smiles": "Cc1cccnc1CN1CCC(c2nnc(Cn3cccn3)n2C)CC1", "Percent Effect": -18.5}, {"smiles": "COCC(NC(=O)c1ccc[nH]1)c1cccc(C(F)(F)F)c1", "note": "(centres undefined)", "Percent Effect": -17.9}, {"smiles": "O=C(Cc1ccsc1)N1CCC(n2nc(-c3ccco3)ccc2=O)CC1", "Percent Effect": 18.8}, {"smiles": "CC(C)NC(=O)[C@@H]1C[C@H](N)CN1C(=O)c1cc2ccccc2[nH]c1=O", "Percent Effect": -0.544}, {"smiles": "CCC1CCCN(C(=O)Cc2csc(-c3ncccn3)n2)C1", "note": "(centres undefined)", "Percent Effect": -14.8}]}]}
